Key:
Test in all cases: log2 ratio of Biotin-Ahx-Ub-VS probe labelling (compound/DMSO); higher = less target engagement, active = hit call of the paper (q ≤ 0.05, log2 ratio ≤ -1)
Conditions in all cases: treatment time: 3 h
[1] = compound: CCC1N(CCc2sccc12)C(=O)CCl
Method in brief: (§1)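 DUBs in HEK293T lysate were labelled with Biotin-Ahx-Ub-VS (0.5 µM final, 1 h) after a 3 h treatment with compound at 50 or 200 µM or with DMSO, done in triplicate on 495 µg of lysate per sample. NeutrAvidin-enriched proteins were digested with LysC and trypsin and run by diaPASEF LC-MS/MS. Median-normalised label-free quantities gave average base-two log ratios of compound to DMSO by unpaired t-test, restricted to proteins with at least 2 unique peptides.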

[2] = compound: CN1c2ccccc2C(CS1(=O)=O)NC(=O)CCl
Method in brief: as §1

[3] = compound: Cl.ClCC(=O)N1CCc2ncncc2C1
Method in brief: as §1

[4] = compound: Cl.Cn1ncc2C(CCCc12)NC(=O)CCl
Method in brief: as §1

[5] = compound: ClCC(=O)NC1CCOc2ccccc12
Method in brief: as §1

[6] = compound: ClCC(=O)NC1CCCc2ccccc12
Method in brief: (§2)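 The values are mean compound-versus-vehicle ratios derived by unpaired t-test. For 3 h, triplicate HEK293T lysate samples (495 µg each) were treated with compound at a series of concentrations or with vehicle, after which Biotin-Ahx-Ub-VS was added to 0.5 µM final for 1 h. Labelled deubiquitinases were enriched with NeutrAvidin, digested with LysC and trypsin, and analysed by diaPASEF LC-MS/MS. Ratios are log2 values from global-median-normalised Spectronaut label-free quantities, using proteins with two or more unique peptides.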

[7] = compound: ClCC(=O)N[C@@H]1CCCc2ccccc12
Method in brief: as §2

[8] = compound: ClCC(=O)N[C@H]1CCCc2ccccc12
Method in brief: as §2

[9] = compound: CCC1N(CCc2cc(OC)c(Cl)cc12)C(=O)CCl
Method in brief: as §1

[10] = compound: CCCC1N(CCc2cc(OC)c(OC)cc12)C(=O)CCl
Method in brief: as §1

Measured: log2 ratio of Biotin-Ahx-Ub-VS probe labelling

USP4 (UniProt Q13107)
UniProt Q13107, sequence (Q13107 whole entry): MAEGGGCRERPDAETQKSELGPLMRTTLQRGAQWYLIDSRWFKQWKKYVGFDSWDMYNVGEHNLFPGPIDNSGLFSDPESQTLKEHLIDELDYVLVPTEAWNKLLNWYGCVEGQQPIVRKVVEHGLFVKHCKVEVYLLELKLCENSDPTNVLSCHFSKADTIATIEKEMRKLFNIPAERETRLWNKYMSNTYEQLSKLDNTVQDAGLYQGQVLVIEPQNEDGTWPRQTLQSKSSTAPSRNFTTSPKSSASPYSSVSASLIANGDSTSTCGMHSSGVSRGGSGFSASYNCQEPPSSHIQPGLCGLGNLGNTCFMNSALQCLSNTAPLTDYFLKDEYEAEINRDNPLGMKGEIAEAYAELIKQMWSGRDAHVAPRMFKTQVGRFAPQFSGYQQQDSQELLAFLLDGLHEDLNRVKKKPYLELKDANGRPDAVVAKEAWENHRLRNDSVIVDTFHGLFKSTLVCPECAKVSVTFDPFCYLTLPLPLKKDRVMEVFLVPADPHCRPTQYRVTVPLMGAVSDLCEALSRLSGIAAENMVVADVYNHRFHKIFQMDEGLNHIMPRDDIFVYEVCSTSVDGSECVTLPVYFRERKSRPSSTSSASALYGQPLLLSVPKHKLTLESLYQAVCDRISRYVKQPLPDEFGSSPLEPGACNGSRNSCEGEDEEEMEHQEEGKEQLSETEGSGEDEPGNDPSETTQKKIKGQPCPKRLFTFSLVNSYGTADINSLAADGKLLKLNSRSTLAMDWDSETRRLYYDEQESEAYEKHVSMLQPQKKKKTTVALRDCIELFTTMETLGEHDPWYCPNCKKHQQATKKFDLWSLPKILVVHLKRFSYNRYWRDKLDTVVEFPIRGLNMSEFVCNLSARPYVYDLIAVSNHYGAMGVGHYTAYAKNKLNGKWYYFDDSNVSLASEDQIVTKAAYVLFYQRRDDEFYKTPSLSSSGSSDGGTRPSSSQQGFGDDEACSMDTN
inactive: [1]; compound concentration: 50uM -0.339 | [1]; compound concentration: 200uM -0.482 | [2]; compound concentration: 50uM -0.215 | [2]; compound concentration: 200uM 0.178 | [3]; compound concentration: 50uM -0.548 | [4]; compound concentration: 50uM -0.0561 | [4]; compound concentration: 200uM 0.256 | [5]; compound concentration: 50uM 0.078 | [5]; compound concentration: 200uM -0.359 | [6]; compound concentration: 0.78uM 0.169 | [6]; compound concentration: 1.56uM 0.0194 | [6]; compound concentration: 3.13uM 0.211 | [6]; compound concentration: 6.25uM 0.184 | [6]; compound concentration: 12.5uM 0.134 | [6]; compound concentration: 25uM 0.0663 | [6]; compound concentration: 50uM -0.0777 | [6]; compound concentration: 100uM -0.146 | [6]; compound concentration: 200uM 0.149 | [7]; compound concentration: 0.78uM 0.155 | [7]; compound concentration: 1.56uM 0.0643 | [7]; compound concentration: 3.13uM 0.0496 | [7]; compound concentration: 6.25uM -0.232 | [7]; compound concentration: 12.5uM -0.312 | [7]; compound concentration: 25uM 0.121 | [7]; compound concentration: 50uM -0.0633 | [7]; compound concentration: 100uM 0.0515 | [7]; compound concentration: 200uM -0.637 | [8]; compound concentration: 0.78uM 0.0773 | [8]; compound concentration: 1.56uM 0.0727 | [8]; compound concentration: 3.13uM 0.172 | [8]; compound concentration: 6.25uM -0.243 | [8]; compound concentration: 12.5uM 0.0883 | [8]; compound concentration: 25uM -0.0943 | [8]; compound concentration: 50uM 0.0929 | [8]; compound concentration: 100uM -0.0812 | [8]; compound concentration: 200uM -0.126 | [9]; compound concentration: 200uM 0.334 | [10]; compound concentration: 50uM -0.121 | [10]; compound concentration: 200uM -0.75
active: [3]; compound concentration: 200uM -1.33 | [9]; compound concentration: 50uM -1.04

UniProt O00487
UniProt O00487, sequence (O00487 whole entry): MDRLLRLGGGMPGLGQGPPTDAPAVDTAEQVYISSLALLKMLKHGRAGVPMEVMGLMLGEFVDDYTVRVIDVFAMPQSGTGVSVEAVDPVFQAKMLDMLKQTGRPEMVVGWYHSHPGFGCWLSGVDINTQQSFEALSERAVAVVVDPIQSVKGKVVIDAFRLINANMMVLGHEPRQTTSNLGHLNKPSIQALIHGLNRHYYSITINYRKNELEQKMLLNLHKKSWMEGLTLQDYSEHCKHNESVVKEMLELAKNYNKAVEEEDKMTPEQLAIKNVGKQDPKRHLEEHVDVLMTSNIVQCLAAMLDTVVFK
inactive: [1]; compound concentration: 50uM -0.193 | [1]; compound concentration: 200uM -0.218 | [2]; compound concentration: 50uM -0.0425 | [2]; compound concentration: 200uM -0.0779 | [3]; compound concentration: 50uM 0.107 | [3]; compound concentration: 200uM -0.106 | [4]; compound concentration: 50uM -0.124 | [4]; compound concentration: 200uM -0.336 | [5]; compound concentration: 50uM 0.217 | [5]; compound concentration: 200uM -0.351 | [6]; compound concentration: 0.78uM -0.644 | [6]; compound concentration: 1.56uM -0.964 | [6]; compound concentration: 3.13uM -0.768 | [6]; compound concentration: 6.25uM -0.916 | [6]; compound concentration: 12.5uM -0.0532 | [6]; compound concentration: 25uM -1.08 | [6]; compound concentration: 50uM -1.09 | [6]; compound concentration: 100uM -0.828 | [6]; compound concentration: 200uM -0.122 | [7]; compound concentration: 0.78uM -0.274 | [7]; compound concentration: 1.56uM -0.457 | [7]; compound concentration: 3.13uM -0.399 | [7]; compound concentration: 6.25uM -0.508 | [7]; compound concentration: 12.5uM -0.515 | [7]; compound concentration: 25uM -0.563 | [7]; compound concentration: 50uM -0.92 | [7]; compound concentration: 100uM 0.108 | [7]; compound concentration: 200uM -0.319 | [8]; compound concentration: 0.78uM -0.768 | [8]; compound concentration: 1.56uM -0.631 | [8]; compound concentration: 3.13uM -0.859 | [8]; compound concentration: 6.25uM -0.646 | [8]; compound concentration: 12.5uM 0.00923 | [8]; compound concentration: 25uM -0.657 | [8]; compound concentration: 50uM -0.0791 | [8]; compound concentration: 100uM -0.905 | [8]; compound concentration: 200uM -0.369 | [9]; compound concentration: 50uM 0.0571 | [9]; compound concentration: 200uM 0.132 | [10]; compound concentration: 50uM 0.000271 | [10]; compound concentration: 200uM -0.108

Reference: the supplement of paper PMC11732987, “Enantioselective OTUD7B fragment discovery through chemoproteomics screening and high-throughput optimisation” (Communications Chemistry, 2025)
